From PubChem BioAssay
NSD2 block – blocks human NSD2 histone methyltransferase activity. NSD2-SET H3K36me1 DELFIA fluorescence, biochemical. actives 0.07% (n = 44,000). O96028. inhibition, % at 12.5 µM. AID 624260; in the data active = inhibition above about 54%, passing the limit was not always enough;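 also: inhibitors reduce the monomethyl H3K36 fluorescence signal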
Active calls of the source: *. The full list was thinned out, with hits kept by preference.

SMILES	NSD2 block
O=C(C[C@H]1C[C@H]2c3cc(NC(=O)C4CCOCC4)ccc3O[C@H]2[C@@H](CO)O1)NCc1cccc(F)c1	-2
CCOc1ccc(-n2cnnn2)cc1S(=O)(=O)NCc1ccccc1	-8
C[C@H]1CN([C@@H](C)CO)C(=O)Cc2cc(NC(=O)CCC(F)(F)F)ccc2O[C@H]1CN(C)S(=O)(=O)c1cccs1	-6
CC(=O)CCC1C2C(O)C(C(C)C)C(OC(=O)/C=C/c3ccccc3)CC12C (centres undefined)	-11
C[C@H](CO)N1C[C@H](C)[C@@H](CN(C)Cc2ccc(F)cc2)Oc2ncc(-c3cncnc3)cc2C1=O	1
CC(C)Cn1c(=O)n(C)c(=O)c2[nH]cnc21	-3
CC(C)NC(=O)Nc1ccc2c(c1)CC(=O)N([C@H](C)CO)C[C@@H](C)[C@H](CN(C)Cc1ccc(C(=O)O)cc1)O2	-3
O=C1C(Cl)=C(NCCN2CCOCC2)C(=O)c2ncccc21	90*
Cc1noc(C)c1NC(=O)N(C)C[C@H]1Oc2ccc(NC(=O)CCN3CCOCC3)cc2CC(=O)N([C@H](C)CO)C[C@H]1C	2
C[C@@H]1O[C@@H](O[C@@H]2[C@@H](O)[C@H](OC(=O)[C@]34CCC(C)(C)CC3C3=CCC5[C@@]6(C)CC[C@H](OC7OC(CO)C(OC8OCC(O)C(O)C8O)C(O)C7O)C(C)(C)C6CC[C@@]5(C)[C@]3(C)CC4O)O[C@H]2CO)[C@H](O)[C@H](O)[C@H]1O[C@H]1OC[C@](O)(CO)[C@H]1O (some centres undefined)	-3
O=c1c(O[C@@H]2OC[C@H](O)[C@H](O)[C@H]2O)c(-c2ccc(O)c(O)c2)oc2cc(O)cc(O)c12	30
O=C(NO)c1ccc(C(=O)N/N=C/c2ccc3ccccc3c2)cc1	62*
O=C(O)CCCC[C@@H]1SC[C@@H]2NC(=O)N[C@@H]21	105*
COc1ccc(NC(=O)N(C)C[C@@H]2Oc3ccc(NC(=O)Cn4cnnn4)cc3CC(=O)N([C@H](C)CO)C[C@H]2C)cc1	1
Cc1ccc(S(=O)(=O)c2nc(-c3ccccc3)oc2NCCN2CCOCC2)cc1	4
Cc1noc(C)c1NC(=O)Nc1cccc2c1O[C@H](CN(C)C(=O)Nc1ccc3c(c1)OCO3)[C@H](C)CN([C@@H](C)CO)C2=O	-3
O=C(/C=C/c1ccccc1)O[C@@H]1O[C@H](CO)[C@@H](O)[C@H](O)[C@H]1O	0
C[C@@H]1CN([C@@H](C)CO)S(=O)(=O)c2ccc(-c3cccc(F)c3)cc2O[C@H]1CN(C)S(=O)(=O)c1ccccc1	5
COc1ccc(NC(=O)N(C)C[C@H]2Oc3ccc(NS(C)(=O)=O)cc3C(=O)N([C@H](C)CO)C[C@H]2C)cc1	-3
COc1ccc(NC(=O)N(C)C[C@H]2Oc3c(NC(=O)C4CC4)cccc3C(=O)N([C@@H](C)CO)C[C@H]2C)cc1	9
C[C@@H]1CN([C@H](C)CO)C(=O)c2cccc(NC(=O)C3CCOCC3)c2O[C@@H]1CN(C)C(=O)Nc1ccccc1	0
C[C@@H]1CCCCO[C@H](CN(C)Cc2ccc(Cl)c(Cl)c2)[C@@H](C)CN([C@@H](C)CO)C(=O)c2cc(NC(=O)Nc3ccc(F)cc3)ccc2O1	3
O=c1c(OC2OCC(O)C(O)C2O)c(-c2ccc(O)c(O)c2)oc2cc(O)cc(O)c12 (centres undefined)	60*
C[C@H](CO)N1C[C@H](C)[C@@H](CN(C)Cc2ccc(C(=O)Nc3ccccc3N)cc2)Oc2ccc(NC(=O)Nc3ccc4c(c3)OCO4)cc2CC1=O	3
CC(C)CC(=O)c1c(O)cc(O)cc1OC1OC(COC(=O)c2cc(O)c(O)c(O)c2)C(O)C(O)C1O (centres undefined)	52*
SMILES	NSD2 block
C[C@H]1CCCCO[C@H](CN(C)S(=O)(=O)c2cn(C)cn2)[C@@H](C)CN([C@@H](C)CO)C(=O)c2cc(NC(=O)Nc3cccc4ccccc34)ccc2O1	-2
C[C@@H]1CN([C@@H](C)CO)C(=O)c2cccc(NS(=O)(=O)c3ccccc3)c2O[C@@H]1CN(C)Cc1ccccc1	-5
C[C@@H]1CN([C@@H](C)CO)S(=O)(=O)c2ccc(/C=C/c3ccccc3)cc2O[C@@H]1CN(C)C	0
COC(=O)[C@@]1(CCS(=O)(=O)c2ccccc2)N=C(c2ccc(OCCCO)cc2)O[C@H]1c1ccccc1	2
Cc1noc(C)c1NC(=O)Nc1ccc2c(c1)CC(=O)N([C@H](C)CO)C[C@H](C)[C@H](CN(C)Cc1ccc(C(F)(F)F)cc1)O2	-7
COc1ccc(S(=O)(=O)N(C)C[C@@H]2Oc3ccc(NS(=O)(=O)c4ccc(C)cc4)cc3C(=O)N([C@@H](C)CO)C[C@H]2C)cc1	7
C[C@H](CO)N1C[C@H](C)[C@@H](CN(C)C(=O)Nc2ccc(C(F)(F)F)cc2)Oc2c(NC(=O)c3nc4ccccc4s3)cccc2C1=O	5
C[C@H](CO)N1C[C@H](C)[C@H](CN(C)C(=O)Nc2ccc(C(F)(F)F)cc2)Oc2c(NS(=O)(=O)c3cn(C)cn3)cccc2C1=O	-1
C[C@@H]1O[C@@H](Oc2cc(O)c3c(=O)c(O[C@@H]4O[C@@H](C)[C@H](O)[C@@H](O[C@@H]5OC[C@@H](O)[C@H](O)[C@H]5O)[C@H]4O[C@@H]4O[C@H](CO)[C@@H](O)[C@H](O)[C@H]4O)c(-c4ccc(O)c(O)c4)oc3c2)[C@H](O)[C@H](O)[C@H]1O	6
C[C@H]1CN([C@@H](C)CO)C(=O)c2ccccc2-c2ccccc2CO[C@@H]1CN(C)Cc1cccc(C(=O)O)c1	-6
O=C(OCc1ccccc1O[C@@H]1O[C@H](CO)[C@@H](O)[C@H](O)[C@H]1O)c1c(O)cccc1O[C@@H]1O[C@H](CO)[C@@H](O)[C@H](O)[C@H]1O	3
O=C(NO)c1ccc(C(=O)N/N=C/c2cccc(Oc3ccccc3)c2)cc1	1
C[C@@H]1CN([C@H](C)CO)C(=O)c2cc(NC(=O)CCN3CCOCC3)ccc2O[C@H]1CN(C)C(=O)Nc1ccccc1	3
CC1=CC(=O)OC1(O)CCC(C)CC(=O)O (centres undefined)	75*
O=C(C[C@H]1C[C@H]2c3cc(NC(=O)NC4CCCC4)ccc3O[C@H]2[C@H](CO)O1)NCc1cccc(F)c1	10
CC12CC(c3ccoc3)OC(=O)C1CCC1(C)C2C2OC(=O)C1(O)C1OC21 (centres undefined)	2
C[C@@H]1CN([C@H](C)CO)C(=O)Cc2cc(NS(=O)(=O)c3ccc(F)cc3)ccc2O[C@@H]1CN(C)C(=O)Nc1ccc(C(F)(F)F)cc1	-3
CCN(CC)CCOc1ccc(/C(=C(\Cl)c2ccccc2)c2ccccc2)cc1	2
C[C@H](CO)N1C[C@H](C)[C@@H](CN(C)Cc2ccncc2)Oc2ccc(NC(=O)Nc3cccc4ccccc34)cc2C1=O	-1
CC(C)NC(=O)Nc1ccc2c(c1)CC(=O)N([C@@H](C)CO)C[C@@H](C)[C@@H](CN(C)Cc1ccc(Oc3ccccc3)cc1)O2	-4
CC1(C)CC[C@]2(C(=O)O[C@@H]3O[C@H](CO)[C@@H](O)[C@H](O)[C@H]3O)CC[C@]3(C)C(=CCC4[C@@]5(C)C[C@@H](O)[C@H](O)[C@@](C)(CO)C5[C@H](O)C[C@]43C)C2[C@@H]1O (some centres undefined)	62*
COc1ccc(C#Cc2ccc3c(c2)O[C@H](CN(C)C(=O)c2ccccn2)[C@H](C)CN([C@@H](C)CO)S3(=O)=O)cc1	-13
O=C(C[C@@H]1C[C@@H]2c3cc(NC(=O)Nc4ccc(C(F)(F)F)cc4)ccc3O[C@@H]2[C@@H](CO)O1)NCc1ccc(Cl)cc1	-2
Cc1noc(C)c1NC(=O)Nc1cccc2c1O[C@H](CN(C)S(=O)(=O)c1ccc(Cl)cc1)[C@H](C)CN([C@@H](C)CO)C2=O	-1
COc1ccc(C2Oc3c(OC)cc(CCCO)cc3C2CO)cc1OC1OC(CO)C(O)C(O)C1O (centres undefined)	11
